The full list was thinned out, with hits kept by preference.
KDM5B inhibitor – KDM5B demethylase inhibition. KDM5B demethylase, FDH-coupled NADH fluorescence (FDH is formaldehyde dehydrogenase). Potency, µM (series often up to 57.7 µM), hits mostly inhibitors. actives 2.6% (n = 220,000). AID 1347165; active = well fitted inhibition curve with a large enough effect; note: 0% is about no effect; nearly all actives have a fitted effect of over 70% in size
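Inhibition is measured as reduced NADH fluorescence generation from FDH coupling to formaldehyde release. Truncated KDM5BΔAP at 200 nM final acts on H3K4me3 peptide (12.5 µM in substrate mix) in pH 7.5 HEPES buffer with Tween-20, 30 min, room temperature.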
The depositor's hits bear a star; i = inactive. Potency is the fitted concentration of half-maximal effect.

SMILES	KDM5B inhibitor
O=C(CN1CCCCC1)NC1CC(=O)N(Cc2cccc3ccccc23)C1 (centres undefined)	i
O=C1Nc2ccc(-c3cccc(C(F)(F)F)c3)cc2C(=O)N2CCN(C(=O)c3cccc(F)c3)C[C@H]12	i
COc1ccc(CC(=O)NCCc2csc3nc(-c4ccccc4F)nn23)cc1	i
O=C(CC1CCN(S(=O)(=O)c2cccs2)C1)NCc1ccccc1 (centres undefined)	i
Cc1ccc2nc(Cl)c3cc(C(=O)NC4CCCc5ccccc54)sc3c2c1 (centres undefined)	i
O=C(CCc1nnn2c1CN(C(=O)c1cccc3[nH]ccc13)CC2)N1CCCC1	28µM*
CCc1cccc2c(C(=O)CN3CCN(CC(=O)NC4CC4)CC3)c[nH]c12	i
COc1ccc(NC(=O)O[C@@H]2CO[C@H]3[C@@H]2OC[C@@H]3n2nnnc2Sc2ccccc2)cc1	i
CCC(C)c1ccc(NC(=O)C2CC3C=CC2C3)cc1 (centres undefined)	i
COc1ccc(CCC(=O)N2CCC[C@H]2c2nc(-c3ccc(OC)cc3)no2)cc1	i
O=C(Cc1ccc2ccccc2c1)Nc1cccc2cccnc12	i
Cc1cn2nc(C(=O)NCc3ccccc3Cl)cc2c(=O)[nH]1	i
CCn1cnnc1CC1CCN(C(=O)c2ccc3ccccc3n2)C1 (centres undefined)	i
O=C(Nc1ccc(Cl)cc1)c1ccc2c(c1)n(Cc1ccccc1)c(=O)c1ccnn12	20µM*
C(#Cc1ccc(C#CC[N+]2(Cc3ccccc3)CCCCC2)cc1)C[N+]1(Cc2ccccc2)CCCCC1	i
CCC/C(=N\NC(=O)C(O)(c1ccc(C)cc1)c1ccc(C)cc1)c1ccccc1	i
COc1ccc2c(=O)c(Oc3cc(C)cc(C)c3)coc2c1	i
Cc1cc(C)nc(N/N=C/c2ccc([N+](=O)[O-])cc2)n1	i
COCCN1CC(CO)C2(CCN(C(=O)COc3ccccc3)CC2)C1 (centres undefined)	i
CN1Cc2cccn2CC1CNC(=O)c1cccc(F)c1 (centres undefined)	25µM*
CCCCN(CCCC)C(=O)c1ccc(N)cc1	i
Cc1nc2cc(NC(=O)C3CC(=O)N(C4CCCC4)C3)ccc2o1 (centres undefined)	i
CCCC(=O)N1c2nc(CC)nn2C2(CCCCC2)[C@@H]2CCCC[C@@H]21	i
Cc1cc(C(=O)NCc2cccnc2)c(C)s1	i
O=C(Nc1c(C(=O)N2CCC(N3CCCCC3)CC2)oc2ccccc12)C1CC1	i
SMILES	KDM5B inhibitor
O=C1CCCCN1CCNc1ccc(-c2nc(-c3ccccc3F)no2)cn1	32µM*
Cc1ccccc1CNC(=O)c1cc2c(C)nn(C)c2s1	i
O=C1NC2(CCN(Cc3ccccc3)C2)COc2ccccc21 (centres undefined)	40µM*
O=C(NCCc1ccc(F)cc1)c1cc(CN2CCOCC2)on1	i
O=C(O)C1=NOC2CN(Cc3cccc(C(F)(F)F)c3)CC12 (centres undefined)	100µM*
Cn1c(=O)c2c(nc(N3CCN(c4ccccn4)CC3)n2Cc2cccc(Cl)c2)n(C)c1=O	i
Cn1c2c(c3cc(F)ccc31)CN(C(=O)Nc1cccc(Cl)c1)CC2	32µM*
Cc1cncc(-c2ccccc2OCCN(C)C)c1	i
Cc1ccc(-c2cc3c(=O)n(CCNC(=O)c4ccco4)ccn3n2)c(C)c1	i
COc1ccc2c(C)cc(SCC(=O)NC(C)c3ccccc3)nc2c1 (centres undefined)	i
O=C(O)CCCC(=O)N1Cc2ccccc2CC2(CCCN(CCc3ccccc3)C2)C1 (centres undefined)	i
O=C(CCCc1nc(-c2cccs2)no1)NCc1cccnc1-n1cncn1	i
CCc1cc(=O)n(CC(=O)Nc2ccccc2C)c(-n2nc(C)cc2C)n1	i
O=C(CC1CCCC1)N1CC[C@@]2(O)CCN(Cc3ccccn3)C[C@H]2C1	25µM*
Cc1ccc(C)c(-c2cc3c(=O)n(CCNC(=O)c4ccc(C#N)cc4)ccn3n2)c1	i
COc1ccc(CN2CCC3(CC(Cc4ccccc4)=NO3)C2)cc1 (centres undefined)	25µM*
Cc1ccccc1CC(=O)NC(C)C1CCCO1 (centres undefined)	i
O=C(CCc1nnn2c1CN(C(=O)NCCc1ccccc1)CC2)N1CCCC1	i
C=C(Cl)COc1ccc(C(=O)NC)cc1	i
CC(CNC(=O)c1n[nH]c(=O)c2ccccc12)(c1ccccc1)c1ccccc1	i
Cc1ccccc1C(CC(=O)Nc1ccc(-c2ccno2)cc1)n1cccc1 (centres undefined)	i
COc1ncc(CN2CCc3c(n(CCOc4ccccc4)n(-c4ccccc4)c3=O)C2)cn1	i
CC(C)C(CNCc1ccccc1)N1CCCC1 (centres undefined)	i
CN1CCN(CCCNC(=O)CCC[C@@H]2[C@H]3CCCN4CCC[C@@H](CN2Cc2ccccc2)[C@@H]34)CC1	i
CN1Cc2cccn2CC1CNC(=O)c1ccnn1C (centres undefined)	22µM*
SMILES	KDM5B inhibitor
COc1ccc(N2CC(C(=O)N3CCN(c4cccc(C(F)(F)F)c4)CC3)CC2=O)cc1 (centres undefined)	i
S=C(Nc1ccccc1)N[C@H]1CO[C@H]2[C@@H]1OC[C@@H]2Nc1nccc(-c2ccco2)n1	25µM*
CCOc1cc2c(cc1NC(=O)CC1C=CCC1)OC(C)C2 (centres undefined)	i
COC(=O)C1=C(CN2CCN(C(C)C)CC2)NC(=O)NC1c1ccc(C)cc1 (centres undefined)	i
O=C1NC(=NC2CCCC2)C2(CCN(Cc3ccc(F)cc3)C2)N1c1cccnc1 (centres undefined)	i
O=C(CN1CCC2(CC1)OCCO2)Nc1ccc(F)cc1	i
O=C(N[C@@H]1CN(C(=O)Nc2cccc(C(F)(F)F)c2)CCC[C@H]1O)c1ccc(OCc2ccccc2)cc1	i
COc1ccc(C(C)NC(=O)c2cc3c(N4CCSCC4)nc(C)cn3n2)cc1OC (centres undefined)	6.3µM*
Cc1sc(C=O)cc1CN1CCOCC1	i
Cc1nn(-c2ncccn2)c2c1C(c1ccc(OCC(N)=O)cc1)CC(=O)N2 (centres undefined)	i
O=C(NCCCN1CCCC1=O)c1ccc(-c2ncc3cnc(-c4ccccc4)cn23)cc1	32µM*
O=C(CCCn1c(=O)c2cccn2c2ccc(Br)cc21)N1CCN(c2ccccn2)CC1	i
CC(NC(=O)CCSc1nc(Cl)nc2nc[nH]c12)c1ccccc1 (centres undefined)	i
O=C(COc1ccc2nc3n(c(=O)c2c1)CCC3)NC1CCCCC1	i
CCCCC(CC)C(=O)Nc1ccccc1Br (centres undefined)	i
COc1ccc(CNC(=O)c2sccc2-c2ccccc2)cc1OC	i
CCc1ncc(C(=O)N2CCCC(CCc3cccc(C(F)(F)F)c3)C2)cn1 (centres undefined)	i
O=C(CC1CC1)N1CCC(Oc2cnc3c(ccn3-c3cncnc3)c2)CC1	i
O=S(=O)(N[C@H]1[C@H](O)[C@H](O)C[C@@H]1c1ccc(C(F)(F)F)cc1)c1ccc(F)cc1	i
CCn1c(SCc2coc(-c3cccs3)n2)nnc1-c1ccccc1	i
O=C(N[C@H]1CO[C@H]2[C@@H]1OC[C@@H]2Nc1nccc(-c2cccc(F)c2)n1)c1cccs1	35µM*
O=C(NCc1ccccc1)N[C@H]1CO[C@H]2[C@@H]1OC[C@@H]2n1cc(-c2ccccn2)nn1	i
CC(C)(CNC(=O)C1CC2CCC1C2)CNC(=O)C1CC2CCC1C2 (centres undefined)	i
CCCNC(=S)NNC(=O)C(C)C	i
COc1ccccc1CNC(=O)c1c(C)sc2ccn(Cc3ccc(F)cc3)c(=O)c12	i
CCCC(=O)N1Cc2ccccc2CC2(CCN(Cc3ccc(C(F)(F)F)nc3)CC2)C1	i
